Inconclusive results are not listed. Calls of active or inactive are those of the source. Unless noted, calls follow the shape of the dose curve; as a rule, active = well fitted curve in the direction sought with a large enough effect; inconclusive = small, poorly fitted or top-dose-only effect, or another doubt; inactive = no such curve, though single readings can be large; an effect the other way counts as inactive or inconclusive.

The nature of experiment [1]: Confirmation and Secondary Assay for Modulators of Hemoglobin Beta Chain Splicing at IVS2 705 locus (AID 930).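 Also: HeLa cells stably expressing the EGFP-705 splicing reporter; GFP fluorescence per well restored by corrected splicing of the IVS2-705 intron in EGFP; % of control where 0% means no effect.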 The method, boiled down:
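HeLa IVS2-705 EGFP reporter cells, 500/well, compound 2 d at 37C; correct splicing yields fluorescent EGFP. Control: 500 nM antisense PNA. Read-out: total peak GFP intensity.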

A short description of experiment [2]: qHTS Assay for Lipid Storage Modulators (AID 1519; calls by dose curve; as to activity change, negative = inhibition: % is scaled to controls: 0 for no effect and ±100 for the full control effect). Conditions: Drosophila S3 cells, BODIPY lipid droplet/cell ratio, laser cytometry, cells loaded with oleic acid; for activity change, negative = inhibition: at 57.5 µM (top of the series). In a few lines:
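Cells seeded at 5,000 per well were treated with compounds over a concentration series and loaded with oleic acid (400 uM, as added). Lipid droplet fluorescence (488 nm excitation, 500-530 nm channel) was read by laser-scanning cytometry and normalized to 20 uM Triacsin C.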

Experiment [3] concerns the target Ubiquitin carboxyl-terminal hydrolase 1 (Homo sapiens) (UniProt O94782). The experiment in a line: Inhibitors of USP1/UAF1: Pilot qHTS (AID 504865). Also: nearly all actives have a fitted effect of over 35% in size. Also: potency is read from the fitted curve at half-maximal effect.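 As to activity change, negative = inhibition: rhodamine fluorescence freed from ubiquitin-rhodamine substrate followed over time; top concentration of the series differs between compounds; % is scaled to controls: 0 for no effect and ±100 for the full control effect.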 In a few lines: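 Enzyme-free wells gave the negative control, while test wells held 1nM USP1/UAF1 preincubated with compound for 15 min at room temperature. Ub-Rho at 150nM final started the reaction, and fluorescence at 480/540 nm was recorded kinetically.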

Experiment [4] in a line: qHTS profiling for inhibitors of Plasmodium falciparum proliferation (AID 504749). Also: potency is read from the fitted curve at half-maximal effect.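 As to activity, negative = inhibition: 0% = DMSO vehicle and full inhibition = artemisinin control.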 As to all read-outs here: nearly all actives have a fitted effect of over 60% in size. As to conditions: P. falciparum in erythrocytes, SYBR Green DNA, 72 h; for activity, negative = inhibition: at 28.7 µM (top of the series). The method, boiled down:
(§1)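 Readout was DNA-dye fluorescence from lysed cultures, ex 485/em 535 nm. Parasitized red cells had grown 72 h with compound; data scaled between 0.29 uM artemisinin and DMSO wells and corrected using vehicle-only plates.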

In experiment [5] the test system is C2A. The description is as above. As to conditions: P. falciparum in erythrocytes, SYBR Green DNA, 72 h; series mostly up to 12.8 µM. In a few lines: as §1
Experiment [6] has as its system CP185. The description is as above. As to conditions: P. falciparum in erythrocytes, SYBR Green DNA, 72 h; series mostly up to 12.8 µM. The method, boiled down: as §1
Experiment [7] has as its system CP201. Described as above. As to conditions: P. falciparum in erythrocytes, SYBR Green DNA, 72 h; series mostly up to 12.8 µM. The method, boiled down:
as §1

Experiment [8] relates to CP211. Described as above. As to conditions: P. falciparum in erythrocytes, SYBR Green DNA, 72 h; series mostly up to 12.8 µM. The method, boiled down: as §1
Experiment [9] relates to CP238. The experiment is described as above. As to conditions: P. falciparum in erythrocytes, SYBR Green DNA, 72 h; series mostly up to 12.8 µM. In a few lines: as §1
Experiment [10] deals with CP262. The experiment is described as above. Conditions: P. falciparum in erythrocytes, SYBR Green DNA, 72 h; series mostly up to 12.8 µM. In a few lines:
as §1

The test system of experiment [11] is CP268. Described as above. As to conditions: P. falciparum in erythrocytes, SYBR Green DNA, 72 h; series mostly up to 12.8 µM. In a few lines: as §1
The test system of experiment [12] is CP269. Described as above. As to conditions: P. falciparum in erythrocytes, SYBR Green DNA, 72 h; series mostly up to 12.8 µM. In a few lines:
as §1

The subject of experiment [13] is CP305. The experiment is described as above. Conditions: P. falciparum in erythrocytes, SYBR Green DNA, 72 h; series mostly up to 12.8 µM. In a few lines:
as §1

Experiment [14] deals with CP315. The description is as above. Conditions: P. falciparum in erythrocytes, SYBR Green DNA, 72 h; series mostly up to 12.8 µM. The method, boiled down:
as §1

Experiment [15] relates to CP325. The experiment is described as above. As to conditions: P. falciparum in erythrocytes, SYBR Green DNA, 72 h; series mostly up to 12.8 µM. The method, boiled down:
as §1

For experiment [16], the system named is CP329. Described as above. Conditions: P. falciparum in erythrocytes, SYBR Green DNA, 72 h; series mostly up to 12.8 µM. In a few lines:
as §1

Experiment [17] concerns FAB9. The description is as above. As to conditions: P. falciparum in erythrocytes, SYBR Green DNA, 72 h; series mostly up to 12.8 µM. In a few lines:
as §1

Experiment [18] relates to JCK. Described as above. As to conditions: P. falciparum in erythrocytes, SYBR Green DNA, 72 h; series mostly up to 12.8 µM. In a few lines: as §1
The test system of experiment [19] is PC15. Described as above. As to conditions: P. falciparum in erythrocytes, SYBR Green DNA, 72 h; series mostly up to 12.8 µM. In a few lines:
as §1

Experiment [20] relates to PC49. The description is as above. As to conditions: P. falciparum in erythrocytes, SYBR Green DNA, 72 h; series mostly up to 12.8 µM. In a few lines: as §1
The mark [21] stands for this setting: measured here: cell count channel max response.
Setting [22] is: measured here: lipid channel max response.

Sequence of Ubiquitin carboxyl-terminal hydrolase 1 (Homo sapiens) (O94782 whole entry, looked up): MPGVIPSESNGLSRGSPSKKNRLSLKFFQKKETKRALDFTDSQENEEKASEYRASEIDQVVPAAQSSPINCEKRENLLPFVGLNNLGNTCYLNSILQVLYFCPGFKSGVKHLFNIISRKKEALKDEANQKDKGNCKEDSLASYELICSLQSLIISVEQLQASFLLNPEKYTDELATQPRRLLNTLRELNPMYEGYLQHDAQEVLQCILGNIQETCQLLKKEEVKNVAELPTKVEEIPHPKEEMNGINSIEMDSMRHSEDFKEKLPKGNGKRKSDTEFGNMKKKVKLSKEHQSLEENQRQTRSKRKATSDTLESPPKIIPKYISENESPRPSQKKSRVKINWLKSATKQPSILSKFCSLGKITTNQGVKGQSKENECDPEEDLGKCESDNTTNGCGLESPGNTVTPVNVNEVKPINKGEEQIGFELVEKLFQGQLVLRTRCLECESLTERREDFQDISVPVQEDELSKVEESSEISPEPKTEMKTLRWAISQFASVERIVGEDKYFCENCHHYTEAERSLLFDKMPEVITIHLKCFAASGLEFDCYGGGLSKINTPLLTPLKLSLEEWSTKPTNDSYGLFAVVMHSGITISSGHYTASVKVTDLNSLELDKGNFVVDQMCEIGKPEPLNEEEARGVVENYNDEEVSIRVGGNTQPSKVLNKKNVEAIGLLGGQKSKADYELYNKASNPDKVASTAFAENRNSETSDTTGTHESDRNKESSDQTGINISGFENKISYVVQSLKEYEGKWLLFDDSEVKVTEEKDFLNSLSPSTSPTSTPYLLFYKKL

As for `Cc1cc(O)c(C=O)c2c1C(=O)Oc1c(C)c(O)c3c(c1O2)C(O)OC3=O` (stereo unspecified), the Potency result in [1] is “inactive”. For the same compound, the activity change, negative = inhibition in [2] is 13.7% (inactive). The max response was found to be 7.17% in experiment [2] (setting [21]) and 21% in experiment [2] (setting [22]). Besides, the Potency in experiment [3] is 39.8 µM (active).
Regarding `COc1ccc(CC(N)C(=O)NC2C(CO)OC(n3cnc4c(N(C)C)ncnc43)C2O)cc1` (stereo unspecified), the Potency entry in experiment [1] and in [3] was “inactive” in each case. Further, the activity change, negative = inhibition in experiment [2] is -15.4% (inactive). The max response is 18.9% in experiment [2] (setting [21]) and 1.24% in [2] (setting [22]). Besides, the Potency in experiment [4] (parasite line A) is 0.794 µM (active); in experiment [4] (parasite line B) it was 1 µM (active); in [5], 0.891 µM (active); in experiment [6], 0.631 µM (active); in [7], 1.51 µM (active); in experiment [8], 0.478 µM (active). Besides, the Potency is 0.794 µM (active) in [9]; 0.675 µM (active) in [10]; 1.51 µM (active) in experiment [11]; 0.757 µM (active) in experiment [12]; 1.2 µM (active) in experiment [13]; 0.849 µM (active) in experiment [14]. The Potency is 1.07 µM (active) in experiment [15]; 1.07 µM (active) in [16]; 1.78 µM (active) in experiment [17]; 3.55 µM (active) in [18]; 1.26 µM (active) in experiment [19]; 2 µM (active) in experiment [20].
As to `CCC(CCC(C)C1CCC2C3CC=C4CC(O)CC[C@@]4(C)C3CC[C@@]12C)C(C)C` (stereo partly specified), the Potency result in [1], in [3], in experiment [5], in experiment [6], in experiment [7] and in experiment [8] was “inactive” each time. Moreover, the Potency result in [9], in [10], in experiment [11], in experiment [12], in [13] and in experiment [14] was “inactive” throughout. Moreover, the Potency result in [15], in [16], in [17], in experiment [18], in experiment [19] and in experiment [20] was “inactive” each time. For the same compound, the activity change, negative = inhibition in experiment [2] is 3.18% (inactive). Further, the max response in experiment [2] (setting [21]) was 9.21%; in experiment [2] (setting [22]) it was 15.1%. Also, the activity, negative = inhibition in [4] (parasite line A) is -3.58% (inactive); in experiment [4] (parasite line B), 13.1% (inactive).
As to `O=c1[nH]c(=O)n([C@@H]2O[C@H](CO)[C@@H](O)[C@H]2O)cc1Br`, the activity change, negative = inhibition in experiment [2] was -8.5% (inactive). The max response is -11.6% in experiment [2] (setting [21]) and -16.6% in [2] (setting [22]). The Potency entry in [3] was “inactive”.
In the case of `CCC(=O)O[C@@]1(C(=O)CCl)C(C)CC2C3CCC4=CC(=O)C=C[C@@]4(C)[C@]3(F)C(O)C[C@]21C` (stereo partly specified), the Potency result in [1], in experiment [17], in experiment [18] and in experiment [20] was “inactive” throughout. In experiment [2], the activity change, negative = inhibition was 11.7% (inactive). Further, the max response in [2] (setting [21]) is 9.83%; in experiment [2] (setting [22]), 20.1%. Besides, in experiment [9], the Potency was 7.94 µM (active).
As to `Nc1nc2ncc(CNc3ccc(C(=O)NC(CCC(=O)O)C(=O)O)cc3)nc2c(=O)[nH]1` (stereo unspecified), the Potency result in experiment [1], in experiment [3], in [5], in [6], in experiment [7] and in [8] was “inactive” each time. Also, the Potency entry in [9], in experiment [10], in experiment [11], in experiment [12], in [13] and in experiment [14] was “inactive” each time. Moreover, the Potency result in experiment [15], in [16], in experiment [17], in experiment [18], in experiment [19] and in experiment [20] was “inactive” each time. Moreover, in experiment [2], the activity change, negative = inhibition was 5.18% (inactive). For the same compound, the values for the max response in experiment [2] (setting [21]) and in experiment [2] (setting [22]) were 16.9% and 24.2%, respectively. Moreover, the activity, negative = inhibition in experiment [4] (parasite line A) was 10.3% (inactive); in [4] (parasite line B) it was 16.6% (inactive).

(Values after PubChem BioAssay (NCATS).)
